Compounds without any hit were thinned out: in the full panel of roughly 83,000, 20% have a hit.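 Single-dose data. Exposure time 48 hours. Values below 10 considered active.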 Activity calls are given as the source filed them.
system: HL-60(TB) leukemia; assay: NCI-60 one-dose screen, 48 h (100 = growth as untreated, 0 = no growth, -100 = all killed); details: 10 µM unless noted

Structure (SMILES) | growth
NC(N)=Nc1ccc(Oc2ccc(Nc3ccc(Cl)c(C(F)(F)F)c3)cc2)cc1 | -33.8% (active)
N#Cc1c(NC(=O)c2cccc(C(F)(F)F)c2F)sc2c1CCC(=O)C2 | -17.4% (active)
Nc1c(C(=O)Nc2ccc(Cl)cc2)sc2nc(-c3cnccn3)cc(-c3cccs3)c12 | 58.3% (inactive)
Cn1ccnc1C(=O)/C=C/c1ccc(C(=O)Nc2ccc(NC(=O)CCNC(=O)c3csc(Br)n3)cc2)cc1 | 41% (inactive)

— PubChem BioAssay (NCI)
